Activity calls are given as the source filed them.

Assay [1] can be described thus: small molecules captured by biotinylated probe aFSTL3 – biochemical, small-molecule microarray, fluorescence 635/667, stem cell growth factor project, primary screen (AID 1064).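 Note: measures binding of the biotinylated anti-FSTL3 antibody to printed compounds.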 Particulars: higher = more signal.
The nature of assay [2]: binders from COS7 lysate, DM2A8 probe, primary screen, torsin A project, cell lysate, small-molecule microarray, fluorescence 635/667 (AID 1065). The settings on record: higher = more signal, COS7 lysate expressing mutant human TOR1A.
A short description of assay [3]: small molecules captured by biotinylated probe aFGF2 – biochemical, small-molecule microarray, fluorescence 635/667, stem cell growth factor project, primary screen (AID 1067).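 Note: measures binding of biotinylated aFGF2 protein to printed compounds on slides; z-score merges feature fluorescence and signal-to-noise across triplicate slides.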 Particulars: higher = more signal.
A short description of assay [4]: small molecules captured by biotinylated probe aFGF10 – biochemical, small-molecule microarray, fluorescence 635/667, stem cell growth factor project, primary screen (AID 1071).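 Note: score merges 667 nm spot intensity and signal to noise from triplicate slides.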 The settings on record: higher = more signal.
The target in assay [5] is Neurogenic locus notch homolog protein 2 (Homo sapiens) (UniProt Q04721). Put plainly: small molecules binding Notch2 protein – biochemical, small-molecule microarray, 635 nm fluorescence, stem cell growth factors, primary screen (AID 1073). The settings on record: higher = more signal.
Assay [6] deals with Pro-neuregulin-1, membrane-bound isoform (Homo sapiens) (UniProt Q02297). Put plainly: small molecules binding neuregulin-1 protein – biochemical, small-molecule microarray, fluorescence 635/667, psychiatric disease protein project, primary screen (AID 1075).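 Note: score combines 667 nm spot fluorescence with signal to noise.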 Particulars: NRG1 binding, 635 nm fluorescence, higher = more signal.
In assay [7] the test system is Neuregulin-1 EGF-like domain. Put plainly: small molecules binding NRG1 EGF domain – biochemical, small-molecule microarray, 635 nm fluorescence, primary screen (AID 1081).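 Note: binding of the protein to compounds printed on small-molecule microarray slides.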 The settings on record: higher = more signal.
Assay [8] in a line: FRG1 expression reporter modulators in myotubes – cell-based, C2C12 myotubes, firefly/Renilla luciferase, luminescence, FRG1 inhibition for FSHD, primary screen (AID 1084). The settings on record: FRG1 promoter luciferase, higher = more signal, called active from +8 up or from −8 down.
Assay [9] in a line: small molecules captured by biotinylated probe aFST – biochemical, small-molecule microarray, fluorescence 635/667, stem cell growth factor project, primary screen (AID 1086).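 Note: score merges 667 nm fluorescence with signal-to-noise of each printed compound spot.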 The settings on record: higher = more signal.
The nature of assay [10]: binders of probe aHhip on microarray, primary screen, stem cell growth factor project, biochemical, small-molecule microarray, fluorescence 635/667 (AID 1087).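 Note: score merges spot fluorescence at 667nm with spot signal to noise ratio.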 Particulars: higher = more signal.
Assay [11] deals with PRMT1 (protein arginine N-methyltransferase 1). Put plainly: small molecules binding arginine methyltransferase PRMT1 – biochemical, small-molecule microarray, 635 nm fluorescence, primary screen (AID 1088).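 Note: binding of Prmt1 protein to compounds spotted on small-molecule microarray slides.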 Particulars: higher = more signal.
Assay [12] can be described thus: growth effects on S. cerevisiae YJM789 – YJM789 clinical isolate, OD600, 24 h, basal, primary screen (AID 1089).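 Note: growth of clinical yeast isolate S. cerevisiae YJM 789 seeded 1000 cells per well; test concentration not given here.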 Particulars: higher = more signal, called active from +8 up or from −8 down.
Assay [13] in a line: S. pombe growth modifiers, basal conditions – strain 972, OD600, 24 h, no modulator, primary screen (AID 1090).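 Note: basal condition with compound alone and no growth modifier present; test concentration not given here.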 Particulars: S. pombe 972 growth, higher = more signal, called active from +8 up or from −8 down.
Assay [14] is described as follows: budding yeast growth modifiers under rapamycin – strain BY4716, OD600, 96 h, primary screen (AID 1091). Note: test concentration not given here. The settings on record: S. cerevisiae BY4716 + rapamycin, higher = more signal, called active from +8 up or from −8 down.
In assay [15] the target is Torsin-1A-interacting protein 2 (Homo sapiens) (UniProt Q8NFQ8). Put plainly: small molecules binding lysate-expressed LULL1 – cell lysate, human LULL1 lysate, 635/667 nm fluorescence, primary screen (AID 1092).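 Note: probe is lysate of COS7 cells overexpressing human LULL1; score merges per-feature 667 nm fluorescence with signal-to-noise.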 The settings on record: small-molecule microarray, hLULL1 lysate binding, 635 nm fluorescence; higher = more signal.
A short description of assay [16]: optical density change of DRC41 E. coli – strain DRC41, OD650, 24 h, E. coli filamentation project, primary screen (AID 1093).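 Note: MC1000 strain lacking acrAB efflux and sulA so SOS filamentation is blocked; test concentration not given here.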 The settings on record: E. coli DRC41 growth, higher = more signal, called active from +8 up or from −8 down.
Assay [17] can be described thus: probe aLefty2 binding to arrayed compounds – biochemical, biotinylated probe, 635/667 nm fluorescence, primary screen (AID 1094).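 Note: score merges spot fluorescence near 667 nm with spot signal-to-noise ratio.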 The settings on record: small-molecule microarray, higher = more signal.
Assay [18] relates to Noggin (protein binding on small-molecule microarray). The experiment in a line: small molecules binding Noggin protein – biochemical, 635/667 nm fluorescence, primary screen (AID 1095).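 Note: score merges 667 nm feature fluorescence with signal to noise over triplicate slides.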 Particulars: 635 nm fluorescence, higher = more signal.
Assay [19] deals with Neurogenic locus notch homolog protein 3 (Homo sapiens) (UniProt Q9UM47). The experiment in a line: small molecules binding NOTCH3 protein – biochemical, 635/667 nm fluorescence, primary screen (AID 1096). Particulars: small-molecule microarray, 635 nm fluorescence, higher = more signal.
A short description of assay [20]: probe aEGFR binding to arrayed compounds – biochemical, biotinylated probe, 635/667 nm fluorescence, primary screen (AID 1097).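 Note: probe is a biotinylated anti-EGFR antibody binding compounds printed on slides; score combines fluorescence near 667 nm and signal to noise of each spot.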 Particulars: small-molecule microarray, higher = more signal.

Chain of Neurogenic locus notch homolog protein 2 (Homo sapiens) (Q04721 whole entry, looked up, canonical isoform): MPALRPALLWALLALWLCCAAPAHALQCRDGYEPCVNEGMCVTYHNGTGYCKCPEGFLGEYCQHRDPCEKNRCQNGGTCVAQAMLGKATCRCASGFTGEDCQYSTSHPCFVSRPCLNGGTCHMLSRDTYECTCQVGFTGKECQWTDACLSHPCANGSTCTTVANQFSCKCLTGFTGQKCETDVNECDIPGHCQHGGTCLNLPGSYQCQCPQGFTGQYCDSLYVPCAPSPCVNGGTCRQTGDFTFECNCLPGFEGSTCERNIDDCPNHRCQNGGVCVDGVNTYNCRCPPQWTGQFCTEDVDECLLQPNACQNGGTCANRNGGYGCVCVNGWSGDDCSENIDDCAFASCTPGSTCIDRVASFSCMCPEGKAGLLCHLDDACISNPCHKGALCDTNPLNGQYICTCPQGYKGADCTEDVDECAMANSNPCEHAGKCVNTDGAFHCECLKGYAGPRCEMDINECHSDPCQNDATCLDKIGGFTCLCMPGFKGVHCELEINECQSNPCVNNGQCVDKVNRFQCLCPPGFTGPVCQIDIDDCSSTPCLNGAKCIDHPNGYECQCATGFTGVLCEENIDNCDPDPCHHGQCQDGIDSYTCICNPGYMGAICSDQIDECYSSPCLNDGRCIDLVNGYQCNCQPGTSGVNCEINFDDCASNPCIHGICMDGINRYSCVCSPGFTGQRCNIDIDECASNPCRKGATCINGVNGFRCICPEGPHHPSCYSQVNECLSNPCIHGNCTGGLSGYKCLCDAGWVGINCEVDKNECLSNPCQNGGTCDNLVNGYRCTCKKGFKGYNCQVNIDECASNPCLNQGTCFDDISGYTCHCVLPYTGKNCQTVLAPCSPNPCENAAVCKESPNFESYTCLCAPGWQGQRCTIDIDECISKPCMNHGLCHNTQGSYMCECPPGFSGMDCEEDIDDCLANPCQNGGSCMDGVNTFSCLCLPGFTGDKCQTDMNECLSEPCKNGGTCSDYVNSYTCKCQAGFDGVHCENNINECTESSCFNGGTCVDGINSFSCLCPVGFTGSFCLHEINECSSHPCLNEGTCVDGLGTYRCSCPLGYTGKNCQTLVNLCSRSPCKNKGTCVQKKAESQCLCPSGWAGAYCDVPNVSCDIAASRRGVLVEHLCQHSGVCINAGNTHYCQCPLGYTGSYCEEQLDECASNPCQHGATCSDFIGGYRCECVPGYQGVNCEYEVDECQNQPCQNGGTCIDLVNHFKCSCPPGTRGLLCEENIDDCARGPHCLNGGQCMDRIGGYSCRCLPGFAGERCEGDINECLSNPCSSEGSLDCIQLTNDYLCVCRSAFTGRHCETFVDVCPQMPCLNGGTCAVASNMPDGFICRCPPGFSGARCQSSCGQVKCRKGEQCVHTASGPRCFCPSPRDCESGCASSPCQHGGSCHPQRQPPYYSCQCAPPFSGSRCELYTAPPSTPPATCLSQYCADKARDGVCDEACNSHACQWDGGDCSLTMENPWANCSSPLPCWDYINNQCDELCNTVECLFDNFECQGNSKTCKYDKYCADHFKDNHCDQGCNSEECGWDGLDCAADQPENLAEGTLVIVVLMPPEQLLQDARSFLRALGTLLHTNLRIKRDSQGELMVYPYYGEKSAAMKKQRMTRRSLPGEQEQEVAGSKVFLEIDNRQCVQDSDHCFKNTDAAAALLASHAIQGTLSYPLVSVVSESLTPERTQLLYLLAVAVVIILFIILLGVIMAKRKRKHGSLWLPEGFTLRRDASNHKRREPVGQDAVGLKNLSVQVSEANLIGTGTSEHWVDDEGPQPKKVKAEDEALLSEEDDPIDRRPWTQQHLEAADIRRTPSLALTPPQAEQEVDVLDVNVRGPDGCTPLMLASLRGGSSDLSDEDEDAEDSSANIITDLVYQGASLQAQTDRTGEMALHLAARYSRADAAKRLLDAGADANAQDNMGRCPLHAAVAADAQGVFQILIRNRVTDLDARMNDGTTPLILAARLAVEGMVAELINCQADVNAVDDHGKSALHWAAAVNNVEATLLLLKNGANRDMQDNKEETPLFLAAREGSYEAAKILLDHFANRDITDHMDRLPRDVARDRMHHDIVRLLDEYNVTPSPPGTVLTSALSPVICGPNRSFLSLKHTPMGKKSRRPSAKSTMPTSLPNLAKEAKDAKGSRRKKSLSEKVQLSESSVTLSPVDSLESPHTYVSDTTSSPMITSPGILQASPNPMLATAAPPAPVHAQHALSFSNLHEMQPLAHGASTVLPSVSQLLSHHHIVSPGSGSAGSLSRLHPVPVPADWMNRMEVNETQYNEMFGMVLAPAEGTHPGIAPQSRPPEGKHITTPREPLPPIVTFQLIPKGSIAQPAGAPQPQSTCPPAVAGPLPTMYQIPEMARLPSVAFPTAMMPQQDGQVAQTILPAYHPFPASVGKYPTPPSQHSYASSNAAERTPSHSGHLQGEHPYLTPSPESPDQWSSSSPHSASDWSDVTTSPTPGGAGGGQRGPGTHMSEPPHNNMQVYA
Chain of Pro-neuregulin-1, membrane-bound isoform (Homo sapiens) (Q02297 whole entry, looked up, the tested form may be a part, canonical isoform): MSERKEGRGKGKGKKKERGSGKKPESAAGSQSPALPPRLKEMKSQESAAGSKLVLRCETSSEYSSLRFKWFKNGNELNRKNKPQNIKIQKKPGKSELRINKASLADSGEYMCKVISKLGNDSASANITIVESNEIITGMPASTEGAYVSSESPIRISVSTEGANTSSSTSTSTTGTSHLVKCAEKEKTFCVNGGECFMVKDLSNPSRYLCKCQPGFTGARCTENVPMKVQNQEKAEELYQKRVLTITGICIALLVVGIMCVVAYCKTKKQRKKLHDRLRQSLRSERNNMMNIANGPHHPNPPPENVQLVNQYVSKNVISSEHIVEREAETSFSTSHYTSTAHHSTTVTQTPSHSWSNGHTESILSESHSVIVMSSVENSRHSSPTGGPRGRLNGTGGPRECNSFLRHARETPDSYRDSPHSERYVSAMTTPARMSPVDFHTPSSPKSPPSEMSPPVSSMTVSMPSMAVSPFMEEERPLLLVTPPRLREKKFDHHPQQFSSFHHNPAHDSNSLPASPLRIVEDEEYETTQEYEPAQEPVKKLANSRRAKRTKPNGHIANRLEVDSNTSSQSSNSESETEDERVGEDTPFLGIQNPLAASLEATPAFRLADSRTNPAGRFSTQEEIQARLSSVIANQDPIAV
Chain of Torsin-1A-interacting protein 2 (Homo sapiens) (Q8NFQ8 whole entry, looked up): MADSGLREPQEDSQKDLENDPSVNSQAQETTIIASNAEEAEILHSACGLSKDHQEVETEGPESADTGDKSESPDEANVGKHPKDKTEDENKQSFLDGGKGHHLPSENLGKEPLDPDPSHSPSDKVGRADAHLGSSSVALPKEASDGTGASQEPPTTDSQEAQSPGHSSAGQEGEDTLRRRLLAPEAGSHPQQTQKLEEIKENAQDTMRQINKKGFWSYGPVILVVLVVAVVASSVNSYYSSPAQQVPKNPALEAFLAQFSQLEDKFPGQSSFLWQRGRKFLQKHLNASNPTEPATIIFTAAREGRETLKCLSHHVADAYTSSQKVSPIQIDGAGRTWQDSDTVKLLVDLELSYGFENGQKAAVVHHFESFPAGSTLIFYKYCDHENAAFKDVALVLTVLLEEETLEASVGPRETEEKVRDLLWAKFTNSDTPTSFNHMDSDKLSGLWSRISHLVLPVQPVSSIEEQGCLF

As for `COc1cccc(C(=O)O[C@H]2CC[C@]3(C)C4=C(CCC3C2(C)C)[C@]2(C)CC[C@H]([C@H](C)CCCC(C)C)[C@@]2(C)CC4)c1` (stereo not given in full), the composite z-score in assay [1] is -0.526; in assay [2], 0.0024; in assay [3] it was -0.0425; in [4] it was 0.366; in assay [5], -0.87; in assay [6], 0.103. The composite z-score is 0.181 in [7]; 0.169 in assay [9]; 0.0722 in assay [10]; -0.0398 in assay [11]; 0.385 in assay [15]; -0.082 in [17]. The composite z-score in [18] was 0.383; in assay [19], 0.618; in [20], -0.0158. Further, the z-score in [8] is -1.06 (inactive); in [12], -1.73 (inactive); in assay [13], -1.08 (inactive); in assay [14], -0.166 (inactive); in assay [16] it was 2.43 (inactive).

Consider `COc1c(C)cc(-c2cc3c(c(-c4ccc(Oc5ccccc5)cc4)n2)[Si](C(C)C)(C(C)C)OC3)cc1C`, for which the composite z-score was -0.128 in [1]; -0.0685 in assay [2]; -0.147 in assay [3]; -0.114 in assay [4]; 0.104 in assay [5]; -0.0614 in [6]. Moreover, the composite z-score in assay [7] was -1.06; in assay [9], 0.0723; in assay [10] it was -0.353; in assay [11], -0.871; in assay [15], 0.0255; in assay [17], -0.0528. Moreover, the composite z-score was 0.104 in assay [18], -0.386 in assay [19] and -0.0947 in assay [20]. The z-score in [8] was 0.643 (inactive); in assay [12] it was 1.09 (inactive); in [13] it was 0.818 (inactive); in assay [14] it was 2.03 (inactive); in assay [16], -1.38 (inactive).

On to `C=CCC(OC(C)=O)[C@@H]1[C@@H](N(Cc2ccc(-c3cccc(C(F)(F)F)c3)o2)C(=O)c2ccc(C)cc2)c2cc(OCCCO)ccc2N1C(=O)c1ccc(-c2ccccc2)cc1` (stereo not given in full), for which the composite z-score in [1] is -0.322; in [2] it was -0.179; in [3], -0.129; in [4], 0.265; in [5], 0.0105; in assay [6], -0.416. In addition, the composite z-score in assay [7] was -0.515; in assay [9] it was 0.137; in assay [10], -0.214; in [11], 0.0003; in assay [15], 0.476; in assay [17] it was -0.194. For the same compound, the results for the composite z-score in assay [18], in assay [19] and in [20] were 0.507, 0.46 and -0.139, respectively. Further, the z-score in assay [8] is 0.887 (inactive); in assay [12], 0.0652 (inactive); in assay [13], -1.07 (inactive); in assay [14], 0.271 (inactive); in assay [16], 1.03 (inactive).

`CCCCCCc1nc(CCCc2cc3c(c(CCCCCC)n2)[Si](C(C)C)(C(C)C)OC3)cc2c1[Si](C(C)C)(C(C)C)OC2`: the composite z-score in [1] was -0.0039; in [2], 0.0271; in assay [3], -0.149; in assay [4], -0.408; in [5], -0.955; in assay [6], -0.247. The composite z-score in assay [7] is -0.774; in assay [9], -0.344; in [10], 0.0274; in assay [11], -0.41; in assay [15] it was -0.134; in [17] it was -0.208. Moreover, the composite z-score was 0.257 in assay [18], -0.58 in assay [19] and -0.287 in assay [20]. Moreover, the z-score in assay [8] is 0.521 (inactive); in [12] it was -0.506 (inactive); in [13], -2.38 (inactive); in [14], 0.256 (inactive); in [16], -0.3 (inactive).

As to `COC(=O)[C@@]1(Cc2ccc(OC)cc2)[C@H]2c3cc(C(=O)N(C)C)n(Cc4c(OC)[nH]cc(C)c4=O)c3C[C@H]2CN1C(=O)c1ccccc1`, the composite z-score in assay [1] was 0.522; in [2], 0.0954; in [3] it was -0.102; in [4], 0.289; in [5] it was 1.49; in assay [6], 1.92. Further, the composite z-score in [7] is 1.08; in assay [9], 0.927; in assay [10], -0.444; in assay [11], -0.386; in [15] it was 3.62; in assay [17] it was -0.0404. The composite z-score in [18] was -0.0598; in [19], 0.145; in assay [20], 0.487. Further, the z-score was -1.04 (inactive) in assay [8]; -1.88 (inactive) in assay [12]; 0.349 (inactive) in [13]; -0.464 (inactive) in [14]; -0.252 (inactive) in assay [16].

These data come from PubChem BioAssay.
